# Experimental data: PubChem BioAssay
# A number with no mark means an inactive call. For part of these data: Results with a measured potency or affinity are listed apart. Active and inactive are the calls of the source. Unless noted, no rule for the calls is given here.
# Key:
# [1] = antimalarial activity against Dd2 strain (AID 2302;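 active = growth inhibition above 50% at the single 2 µM test dose, taken to imply half-maximal potency below 2 µM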;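 also: 0% = DMSO untreated growth and 100% = chloroquine plus artemisinin killed control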); settings: P. falciparum Dd2 in RBCs, LDH growth readout, 72 h; at 2 µM; hits give high values
# [2] = HepG2 cytotoxicity, primary screen, cytotoxicity control for P. falciparum antimalarial project, cell-based, ATP luminescence (AID 2303;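 active = inhibition above 50%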;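 also: 0% = DMSO wells and 100% = digitonin-killed cells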); settings: HepG2 viability, 24-48 h, at 10 µM, hits give high values
# [3] = target: L-lactate dehydrogenase (Plasmodium falciparum (isolate CDC / Honduras)) (UniProt Q27743); assay: PfLDH activity inhibition – cell lysate, 3D7 strain, counter-screen for P. falciparum growth inhibition project (AID 2304);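 also: 0% = vehicle and 100% = reference inhibitor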; settings: P. falciparum 3D7 crude extract, LDH APAD/NBT absorbance; at 2 µM; hits give high values
# Chain of L-lactate dehydrogenase (Plasmodium falciparum (isolate CDC / Honduras)) (Q27743 whole entry, looked up): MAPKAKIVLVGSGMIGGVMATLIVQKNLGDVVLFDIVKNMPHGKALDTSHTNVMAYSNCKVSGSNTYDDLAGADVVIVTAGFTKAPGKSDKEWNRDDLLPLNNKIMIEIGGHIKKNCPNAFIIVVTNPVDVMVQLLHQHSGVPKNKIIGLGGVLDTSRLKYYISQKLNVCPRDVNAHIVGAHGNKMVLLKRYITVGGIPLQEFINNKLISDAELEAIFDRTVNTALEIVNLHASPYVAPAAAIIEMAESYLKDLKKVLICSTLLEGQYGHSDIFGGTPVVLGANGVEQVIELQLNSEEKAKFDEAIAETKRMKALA
# [4] = inhibition of 3D7 malaria parasite growth – strain 3D7 (AID 2306);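 also: 0% = DMSO wells and 100% = chloroquine plus artemisinin control wells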; settings: P. falciparum 3D7 erythrocytic growth, LDH absorbance, 72 h; at 2 µM; hits give high values
# [5] = target: Calcium-dependent protein kinase 1 (Plasmodium falciparum (isolate 3D7)) (UniProt P62344); assay: PfCDPK1 kinase inhibitors, biochemical, TCAMS library (AID 1159585; cut-off not given, nearly all actives have IC50 up to about 0.98 µM;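 also: inhibitors leave more ATP so luminescence rises with inhibition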); settings: recombinant PfCDPK1, Kinase-Glo ATP depletion luminescence
# Chain of Calcium-dependent protein kinase 1 (Plasmodium falciparum (isolate 3D7)) (P62344 whole entry, looked up): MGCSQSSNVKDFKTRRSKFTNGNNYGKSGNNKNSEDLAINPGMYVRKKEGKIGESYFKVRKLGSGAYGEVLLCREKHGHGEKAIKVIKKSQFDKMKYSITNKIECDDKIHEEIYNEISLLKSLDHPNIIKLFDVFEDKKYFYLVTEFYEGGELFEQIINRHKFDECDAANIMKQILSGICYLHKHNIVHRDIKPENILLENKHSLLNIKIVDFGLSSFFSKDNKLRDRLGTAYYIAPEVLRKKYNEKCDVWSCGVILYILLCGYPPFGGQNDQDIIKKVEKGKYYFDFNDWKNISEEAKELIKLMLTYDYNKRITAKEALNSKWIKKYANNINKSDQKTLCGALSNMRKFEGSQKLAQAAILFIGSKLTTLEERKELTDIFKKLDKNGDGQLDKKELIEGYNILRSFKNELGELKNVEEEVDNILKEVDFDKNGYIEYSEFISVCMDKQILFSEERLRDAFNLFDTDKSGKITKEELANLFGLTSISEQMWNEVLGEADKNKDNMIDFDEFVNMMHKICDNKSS
# [6] = target: Plasmodium falciparum protein kinase 6 (PK6, PF3D7_1337100) (UniProt Q8IDW1); assay: PfPK6 kinase inhibitors, biochemical, TCAMS library (AID 1159586); settings: recombinant PfPK6, Kinase-Glo ATP depletion luminescence
# Chain of Plasmodium falciparum protein kinase 6 (PK6, PF3D7_1337100) (Q8IDW1 1-305): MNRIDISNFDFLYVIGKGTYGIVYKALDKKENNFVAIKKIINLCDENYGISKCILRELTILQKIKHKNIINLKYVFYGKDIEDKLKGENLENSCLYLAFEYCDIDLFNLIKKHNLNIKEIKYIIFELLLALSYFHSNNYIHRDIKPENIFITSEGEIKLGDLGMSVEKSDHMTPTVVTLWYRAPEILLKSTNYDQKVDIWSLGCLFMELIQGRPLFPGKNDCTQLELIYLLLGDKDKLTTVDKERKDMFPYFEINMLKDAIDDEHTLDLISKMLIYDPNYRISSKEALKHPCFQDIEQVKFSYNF
# [7] = target: Protein kinase 7 (PK7), Plasmodium falciparum 3D7 (PF3D7_0213400) (UniProt Q7YTF7); assay: inhibition of Plasmodium PK7 catalytic activity – biochemical, TCAMS antimalarial set, Kinase-Glo luminescence (AID 1159587); settings: recombinant PfPK7, Kinase-Glo ATP depletion luminescence
# Chain of Protein kinase 7 (PK7), Plasmodium falciparum 3D7 (PF3D7_0213400) (Q7YTF7 1-343): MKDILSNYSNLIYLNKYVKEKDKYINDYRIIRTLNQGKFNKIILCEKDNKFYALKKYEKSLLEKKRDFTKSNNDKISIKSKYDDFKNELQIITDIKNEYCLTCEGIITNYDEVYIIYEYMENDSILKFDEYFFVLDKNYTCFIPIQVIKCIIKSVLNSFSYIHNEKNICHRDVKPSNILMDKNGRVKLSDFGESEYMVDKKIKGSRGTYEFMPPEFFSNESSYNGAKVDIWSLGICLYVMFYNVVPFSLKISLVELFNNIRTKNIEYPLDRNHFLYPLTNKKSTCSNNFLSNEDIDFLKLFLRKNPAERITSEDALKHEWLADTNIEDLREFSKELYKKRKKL
# [8] = target: Calcium-dependent protein kinase 4 (Plasmodium falciparum (isolate 3D7)) (UniProt Q8IBS5); assay: PfCDPK4 kinase inhibitors, biochemical, TCAMS library (AID 1159588; cut-off not given, nearly all actives have IC50 up to about 0.91 µM); settings: recombinant PfCDPK4, Kinase-Glo ATP depletion luminescence
# Chain of Calcium-dependent protein kinase 4 (Plasmodium falciparum (isolate 3D7)) (Q8IBS5 whole entry, looked up): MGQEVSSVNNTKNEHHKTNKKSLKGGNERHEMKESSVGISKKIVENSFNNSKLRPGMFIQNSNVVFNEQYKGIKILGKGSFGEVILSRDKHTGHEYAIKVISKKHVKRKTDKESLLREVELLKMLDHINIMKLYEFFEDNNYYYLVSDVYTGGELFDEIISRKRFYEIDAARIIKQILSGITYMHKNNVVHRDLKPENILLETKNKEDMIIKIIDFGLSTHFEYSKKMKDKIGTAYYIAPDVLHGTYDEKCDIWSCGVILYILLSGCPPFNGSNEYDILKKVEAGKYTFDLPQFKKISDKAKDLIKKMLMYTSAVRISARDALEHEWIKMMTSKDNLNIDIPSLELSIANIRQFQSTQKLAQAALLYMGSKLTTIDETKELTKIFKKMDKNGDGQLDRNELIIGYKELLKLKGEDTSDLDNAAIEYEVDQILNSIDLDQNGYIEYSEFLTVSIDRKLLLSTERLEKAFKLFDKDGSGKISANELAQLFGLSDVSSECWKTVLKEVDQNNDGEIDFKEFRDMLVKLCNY
Structure (SMILES),growth inhibition [1],inhibition [2],inhibition [3] [%],growth inhibition [4],outcome [5],outcome [6],outcome [7],outcome [8]
COc1ccc(C)c(Nc2ccnc(Nc3ccc(-c4cnc[nH]4)cc3)n2)c1,6%,40%,-1,97% (active),inactive,inactive,inactive,inactive
CCCc1cc(=O)[nH]c(-n2nc(C)cc2NC(=O)c2cc3ccccc3o2)n1,63% (active),39%,-2,90% (active),inactive,inactive,inactive,inactive
Cc1cc(C(=O)Nc2ccc(-c3nc4ccccc4[nH]3)cc2)ccc1[N+](=O)[O-],47%,55% (active),1,101% (active),inactive,inactive,inactive,inactive
Cc1nc(C)c(CC(=O)Nc2cccc(-c3cccc(-c4nc5c(C)cccc5[nH]4)c3)c2)s1,35%,43%,-6,92% (active),inactive,inactive,inactive,inactive
Clc1cccnc1N1CCN(c2ncccc2Cl)CC1,0%,2%,4,97% (active),inactive,inactive,inactive,inactive
COc1ccc(CCNC(C)Cc2ccc(C(=O)Nc3ccc(CC(C)NCCc4cccc(Cl)c4)cc3)cc2)cc1 (stereo not drawn),89% (active),99% (active),-10,101% (active),inactive,inactive,inactive,inactive
Oc1ccc(-c2nc3c4cc(I)ccc4c4ccc(I)cc4c3[nH]2)cc1,51% (active),-3%,2,98% (active),inactive,inactive,inactive,inactive
Cc1cc(NCCC(=O)Nc2ccccc2)nc(NCCOc2ccccc2)n1,9%,5%,0,100% (active),inactive,inactive,inactive,inactive
CCCC(C)Nc1nc(C)cc(N[C@@H](CC(C)C)C(=O)NCCc2ccccc2)n1 (stereo partly drawn),51% (active),9%,-2,96% (active),inactive,inactive,inactive,inactive
c1cc(CN2CCC(CCN3CCCCC3)CC2)cc(-c2csc(-c3nc4ccccc4[nH]3)c2)c1,99% (active),89% (active),-3,99% (active),inactive,inactive,inactive,inactive
O=C(C=Cc1ccc(Cl)c(Cl)c1)NCCCCCN1CCCC(CCCNC(=O)/C=C/c2ccccc2)C1 (stereo not drawn),12%,92% (active),-4,98% (active),inactive,inactive,inactive,inactive
CCCCCCCN1CC[C@H](NC(=O)Nc2ccnc3ccc(OC)cc23)[C@H](C(=O)OCC)C1,73% (active),11%,7,101% (active),inactive,inactive,inactive,inactive
CC(=O)Nc1ccc(C(=O)Nc2ccc(-c3cccc(-c4nc5ccc(F)cc5[nH]4)c3)cc2)cn1,84% (active),13%,-2,100% (active),inactive,inactive,inactive,inactive
O=C(Nc1cccnc1)c1cc(C(=O)Nc2cccnc2)cc([N+](=O)[O-])c1,100% (active),-12%,-2,100% (active),inactive,inactive,inactive,inactive
CS(=O)(=O)Nc1cccc(-c2cnc3[nH]cc(-c4ccc(C(=O)O)cc4)c3c2)c1,82% (active),-11%,0,98% (active),inactive,inactive,inactive,inactive
OCc1ccc2nc3c(cc2c1)-c1cccc2cccc-3c12,-1%,16%,4,96% (active),inactive,inactive,inactive,inactive
COCCCNc1sc(S(=O)(=O)c2ccccc2)nc1S(=O)(=O)c1ccc(C)cc1,44%,7%,-1,84% (active),inactive,inactive,inactive,inactive
NC(N)=NN=Cc1ccccc1OCc1ccccc1Cl,30%,14%,5,101% (active),inactive,inactive,inactive,inactive
CCS(=O)(=O)N1CCN(c2nc(-c3ccccc3)nc(COC)c2Cc2ccccc2F)CC1,34%,-2%,0,82% (active),inactive,inactive,inactive,inactive
NC(=O)c1ccc(NCC(=O)Nc2cccc(-c3cccc(-c4nc5ccccc5[nH]4)c3)c2)cc1,30%,9%,-3,99% (active),inactive,inactive,inactive,inactive
COc1ccc2ncc(C#N)c(CCN3CCC(NCc4ccc5c(n4)NC(=O)CS5)CC3)c2n1,17%,9%,-1,89% (active),inactive,inactive,inactive,inactive
